# Source: PubChem BioAssay (NCI)
# Compounds without any hit were thinned out: in the full panel of roughly 83,000, 20% have a hit.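 Single-concentration screen, 48 h exposure, 96-well plates. Endpoint: percent growth. Below 10 = active.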 Unmarked numbers belong to inactive results. Calls of active or inactive are those of the source.
# Legend:
# Assay in all cases: NCI-60 one-dose screen, 48 h (100 = growth as untreated, 0 = no growth, -100 = all killed)
# Settings in all cases: 10 µM unless noted
# [1] = test system: T-47D breast
# [2] = test system: BT-549 breast
# [3] = test system: MDA-MB-435 melanoma
# [4] = test system: SW-620 colon
# [5] = test system: MCF7 breast
# [6] = test system: HCT-116 colon
# [7] = test system: HCC-2998 colon
# [8] = test system: KM12 colon
SMILES,growth [1],growth [2],growth [3],growth [4],growth [5],growth [6],growth [7],growth [8]
COc1cc(CNC(=O)/C=C/C=C/c2ccc3c(c2)OCO3)ccc1OCc1cn(-c2ccc(C)c(C)c2)nn1,80.5%,88.3%,76.9%,92.1%,81.9%,75.2%,98%,84%
O=C(CCCCCCN1CC(=O)N2[C@H](c3cc(Br)cs3)c3[nH]c4ccccc4c3C[C@H]2C1=O)NO,17.3%,68.1%,22.6%,8.76% (active),33.2%,13%,75.1%,47.2%
CCN(C(=O)N1CCN(c2cc3c(cc2F)c(=O)c(C(=O)O)cn3C2CC2)CC1)c1nc(-c2ccc(Cl)cc2)cs1,22.3%,-8.09% (active),17.9%,18.3%,9.42% (active),9.89% (active),25%,13.1%
Cc1cc2c([nH]1)CSc1cc(S(=O)(=O)c3ccccc3)c(=O)[nH]c1-2,4.92% [100 µM] (active),-12.2% [100 µM] (active),10.6% [100 µM],23.8% [100 µM],-0.665% [100 µM] (active),1.35% [100 µM] (active),12.4% [100 µM],-37.2% [100 µM] (active)
O=C1c2cccnc2C(=O)c2c1c(C(=O)NCCn1ccnc1)c1ccccn21,24.2%,45.8%,-84.2% (active),12.9%,0.25% (active),-8.04% (active),22.4%,31.3%
Cc1cc(=O)[nH]c2c(C#N)cnn12,99.6%,107%,104%,92.4%,93.2%,98.5%,101%,107%
N#CC1=C(c2ccc(Cl)cc2)Nc2c(c(-c3ccc(Cl)cc3)nn2-c2ccccc2)C12C(=O)Nc1ccc(Cl)cc12 (configuration not stated),42.3%,31.7%,55.1%,54.8%,33.2%,26.1%,69.1%,27.7%
O=C(/C=C/c1ccccc1)c1cccc(OCCCOc2cccc(C(=O)/C=C/c3ccccc3)c2)c1,72.1%,92%,101%,54.2%,11.3%,-81.3% (active),42.2%,25.7%
O=C(Nc1cccnc1Nc1ccc(F)cc1)c1cn(Cc2cccc(Oc3ccccc3)c2)nn1,65.4%,69.8%,-32.4% (active),56.5%,40.1%,68.8%,84.8%,55.9%
CN1C(=O)/C(=C/c2cn(-c3ccccc3)nc2-c2ccccc2)SC1=S,96.1%,106%,99.5%,98.8%,83.6%,99.8%,115%,102%
O=C(c1ccc(Cl)cc1)N1CCN(c2ccnc3cc(Cl)ccc23)CC1,58%,106%,97.5%,104%,83.7%,81.5%,108%,94.9%
O=c1oc2c(cnc3ccccc32)cc1-c1ccsc1,85.9%,100%,102%,96.8%,33.2%,99.7%,123%,94%
CCCCCCCCn1ccc2cc(NC(=O)Cn3cc(CN4CCCCC4)nn3)ccc21,-14.1% (active),71.6%,-74.6% (active),-66.1% (active),9.34% (active),2.64% (active),-70.4% (active),19%
O=S(=O)(Nc1cc(Br)c(O)c2ccccc12)c1ccc(F)cc1,6.12% (active),100%,-90.4% (active),104%,49.1%,51%,97.8%,86.4%
CC[C@]12C=CCN3CC[C@@]4(c5cc(NC(=O)CCC(=O)OCc6cn(Cc7ccc(F)cc7)nn6)c(OC)cc5N(C)[C@H]4[C@@](O)(C(=O)OC)[C@@H]1OC(C)=O)[C@@H]32,102%,108%,101%,104%,96.4%,96.3%,106%,103%
CCCCCCCCn1ccc2cc(NC(=O)CN3CCN(c4nc(C)cc(Cl)n4)CC3)ccc21,83.4%,101%,97.7%,90.2%,78.1%,82.2%,103%,91.9%
O=c1oc2ccc([N+](=O)[O-])cc2cc1Br,101%,112%,104%,98.1%,97.7%,105%,114%,107%
N#CC1CCc2c(c(-c3cn[nH]c3C(F)(F)F)nc3c(F)cc4[nH]ncc4c23)C1 (configuration not stated),1.96% (active),-11.6% (active),7.99% (active),8.48% (active),12.9%,5.5% (active),44%,13.6%
COc1ccc(OC)c(C(=O)/C=C/c2cc3c(c(OC)c2OC)OCO3)c1,70.6%,65.6%,63.2%,68.8%,31.4%,43.6%,86.3%,55%
COc1ccc(C(c2cc(OC)c(OC)c(OC)c2)N2CCN(c3ccccc3)CC2)cc1 (configuration not stated),81.8%,93.6%,9.02% (active),74.1%,72.8%,62.8%,93.3%,65.1%
CN(C)CC(=O)Nc1ccc2ncnc(Nc3ccc(Oc4cccc(C(F)(F)F)c4)c(Cl)c3)c2c1,48.6%,77.5%,61%,64.6%,41.6%,44.1%,23.7%,55.5%
O=C1NC(=O)c2c1c1c3ccccc3ccc1c1[nH]c3ccc(Br)cc3c21,4.7% (active),39.4%,14%,18%,9.71% (active),7.95% (active),49.3%,4.99% (active)
C#CCn1cnc2c(Nc3cccc(NC(=O)C=C)c3)ncnc21,72%,71.5%,82.6%,99.6%,80.1%,85.1%,105%,96.3%
COc1cc(NC(C)CCCNC(C)C)c2ncccc2c1OC (configuration not stated),31.6%,94.4%,108%,92.6%,93.5%,92%,91.7%,106%
C#CCOc1ccc2ncnc(Nc3ccc(NC(=O)CCl)cc3)c2c1,16.2%,-19.5% (active),17.7%,-13.9% (active),5.26% (active),0.822% (active),65.2%,8.97% (active)
CCCCCCC1(C)NCCO1 (configuration not stated),108%,103%,109%,106%,99.7%,106%,99.2%,106%
O=C(Nn1c2c(sc1=NCc1ccccc1)C(=O)c1ccccc1C2=O)c1cc2ccc1CCc1ccc(cc1)CC2,35.1%,77.3%,-85.5% (active),77.5%,40%,55.9%,101%,74.8%
CC(=O)Nc1nc2ccc(NS(=O)(=O)c3cccc4c(N(C)C)cccc34)cc2[nH]1,74.3%,61.3%,-28.6% (active),38.7%,22.4%,62.2%,83.3%,55.1%
CC1=Nc2cnc(Nc3ccc(OCCN4CCCCC4)cc3)nc2Nc2ccccc21,66.4%,78.6%,56.3%,62.3%,67.6%,64.1%,67%,12.8%
